Source: PubChem BioAssay
This is a sample that favours compounds with a hit; in the whole collection about 4% have one here.
Peg3 prom inh = inhibitors of Peg3 promoter; HeLa PEG-Prom luciferase reporter, luminescence, overnight; inhibition, % at 20 µM; 1.7% of 360,000 active;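 active = inhibition of at least 50% at 20 µM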
TWEAK-Fn14 inh = blocks TWEAK-Fn14 interaction in a reporter cell assay; AID 1159606; inhibition, % at 10 µM; 2% of 360,000 active; TWEAK-stimulated Fn14 reporter cells, luciferase luminescence, 8 h; in the data active = inhibition above about 50%
TROY signal inh = blocks TROY-dependent signaling in reporter cells; AID 1347056; inhibition, % at 10 µM; 0.98% of 360,000 active; Q293 LMP1-TROYcd NF-kB luciferase reporter, 4 h;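 active = compounds whose plate-normalised and pattern-corrected inhibition of the luciferase reporter signal at the single screening dose is 50% or more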
KKLEB cytotox = counter-screen for CF NF-kB inhibitors: cytotoxicity; KKLEB CF airway cells viability, ATPlite luminescence, overnight; stronger effect = lower value; cells stimulated with P. aeruginosa culture filtrate; activity change (cytotoxicity), % at 5 µM; 0.36% of 360,000 active;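 active = corrected activity change at or below -50% at 5 µM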
HIF-2a block = blocks HIF-2a reporter activity; 786-0 RCC cells HIF-2a reporter, luciferase luminescence, overnight; inhibition, % at 18.8 µM; 0.72% of 360,000 active;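 active = inhibition of the luminescence signal of 40% or more relative to plate controls, in a single-dose primary screen at 18.75 µM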
CF NFkB inh = inhibitors of cystic fibrosis induced NF-kB; inhibition, % at 5 µM; KKLEB NF-kB-GFP reporter, PAF-induced, GFP fluorescence overnight; 0.86% of 360,000 active;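 active = at least 50% inhibition at 5 µM, scaled per plate between neutral and stimulator controls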;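 also: PAF is a Pseudomonas aeruginosa culture filtrate used as stimulus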
Each line names hits and unclear results; the compound was inactive in the other large screens; ! = a repeat was not active.

CC(=O)Nc1ccc(C=NNc2nnc(NN=Cc3ccc(NC(C)=O)cc3)c3ccccc23)cc1	TWEAK-Fn14 inh 56
O=C(C=P(c1ccccc1)(c1ccccc1)c1ccccc1)c1ccccc1-c1ccccc1C(=O)C=P(c1ccccc1)(c1ccccc1)c1ccccc1	Peg3 prom inh 99.5, KKLEB cytotox -78.7, HIF-2a block 95.1, CF NFkB inh 91.1
FC(F)(F)c1nnc2c(Sc3ccccc3)nc3ccc(Cl)cc3n12	Peg3 prom inh 62.4, TWEAK-Fn14 inh 53.1, KKLEB cytotox -89.6, CF NFkB inh 96.1
O=C1C=C(Nc2ccccc2)c2ccccc2C1=O	CF NFkB inh 71.8
O=S(=O)(NCCC1=CCCCC1)c1ccc(Br)cc1	none
CCc1ccc(NC2=CC(=O)C(=O)c3ccccc32)cc1	KKLEB cytotox -90.6, CF NFkB inh 95.5
O=C1C=CC(=Nc2cccc3c2C(=O)c2ccccc2-3)O1	none
COc1ccc(/C=C2\CCC/C(=C\C=N\N(C)C)C2=O)cc1	none
CCOC(=O)C(=O)CC(=O)c1ccc2c(c1)OCCO2	TROY signal inh 72
COC(=O)c1ccc2cc(C)cc(C)c2n1	none
COc1cccc2sc(Nc3nc(-c4ccccn4)cs3)nc12	TWEAK-Fn14 inh 104
Fc1ccccc1-c1csc(=Nc2cccnc2)n1CC1CCCO1 (stereo not drawn)	none
Cc1ccccc1C(=O)Nc1ccnn1C1CCN(C(C)Cc2ccccc2F)CC1 (stereo not drawn)	none
COc1ccc(COc2ccc3c(C)cc(=O)oc3c2)cc1	none
COc1ccc(C(=O)Nn2c(SCC(=O)NCc3ccco3)nc3ccccc3c2=O)cc1	TWEAK-Fn14 inh 88, TROY signal inh 80
O=C(NCC1CCN(Cc2ccc(F)cc2)CC1)C1CCCN(c2ncnc3c2nc2n3CCCCC2)C1 (stereo not drawn)	none
Cc1ccc(NC(=O)c2ccc(CSc3nccc(C)n3)cc2)cc1	none
O=C(Nc1ccc(-n2cnnn2)cc1)c1cccc(S(=O)(=O)N2CCCC2)c1	none
CCN(CC)CCNC(CC(=O)Nc1ccc(Cl)cc1Cl)C(=O)O (stereo not drawn)	none
O=C(CNc1cccc(Br)c1)Nc1ccc(S(=O)(=O)N2CCCCC2)cc1	none
COc1ccc(/C=C2\C(=O)ON=C2c2ccccc2)cc1	none
Cc1ccc(Sc2ncnc(N)c2[N+](=O)[O-])cc1	none
Cc1nc(Nc2nc3c(c(=O)[nH]2)CCC3)nc2ccccc12	Peg3 prom inh 86.0, TWEAK-Fn14 inh 68.5, CF NFkB inh 65.3
O=C(CNc1ccc2ccccc2c1)N/N=C/c1ccc(C(=O)O)cc1	TWEAK-Fn14 inh 53.2
O=C(O)c1ccc(N/N=C/c2cn(Cc3ccc(F)cc3)c3ccccc23)cc1	TWEAK-Fn14 inh 52
CC12CCC(=O)C=C1CCC1C2CCC2(C)C1CCC2(O)C(=O)CO (stereo not drawn)	none
CC(=NNC(=S)Nc1ccccc1Cl)c1ccccn1	none
COc1ccc2c(c1)c([C@@H]1[C@H](C)[C@H]3CCCC[C@H]3CN1S(=O)(=O)c1ccc(C)cc1)cn2C	TWEAK-Fn14 inh 84
COc1ccc(/C=C/C(=O)c2ccc(O)cc2)cc1COc1ccc(F)cc1	TWEAK-Fn14 inh 55
Cc1ccc2c(CN(C)Cc3ccc(Cl)cc3)cc(=O)oc2c1	none
CCN1CCN(c2ncnc3c2cnn3-c2ccc(Cl)cc2)CC1	none
Cc1ccc(CNC(=O)c2oc3ccc(S(=O)(=O)N4CCC5(CC4)OCCO5)cc3c2C)cc1	Peg3 prom inh 51, TWEAK-Fn14 inh 54
Cc1ccc2nc(C(Cl)(Cl)Cl)nc(N/N=C/c3ccc([N+](=O)[O-])cc3)c2c1	none
c1ccc2c(c1)CCN(c1ncnc3nc[nH]c13)C2	none
CC(=O)N(C1=C(Cl)C(=O)c2ccccc2C1=O)C1CCCCC1	Peg3 prom inh 105, HIF-2a block 82
CCCC[C@@H](CNC)NC[C@H](NCCCCC1CCCCC1)C(C)C	Peg3 prom inh 104
CC(C)(C)NC(=O)NC(=O)COC(=O)C1CCN(S(=O)(=O)c2cccs2)CC1	none
COc1ccc2cc(C(=O)Nc3ccc(S(N)(=O)=O)cc3)sc(=O)c2c1OC	Peg3 prom inh 79
c1ccc2c(-c3cccc4nccn34)cncc2c1	TWEAK-Fn14 inh 52
Cc1cc(C(=O)CSc2nc3ccccc3[nH]2)c(C)n1Cc1ccco1	TWEAK-Fn14 inh 92, TROY signal inh 81
O=C(NC1CCCCC1)C(c1cccs1)N(C(=O)Cc1c[nH]c2ccccc12)c1ccc(F)cc1 (stereo not drawn)	Peg3 prom inh 85.0
COc1ccc(-c2cc(NC=O)c3ncc(-c4cccc(C(C)=O)c4)n3c2)cc1	none
